# Screening results: PubChem BioAssay, several laboratories
# MazF activator – activators of E. coli MazEF toxin-antitoxin RNase, primary screen, biochemical, fluorescence, uHTS | AID 504720, 2011 | activation, % at 20 µM | FAM/BHQ RNA-DNA oligo cleavage fluorescence, 5 h | 350,000 tested, 0.32% active; in the data active means activation above about 50%
# BJeLR lethal – MLPCN primary cell-based screen for lethality selective to Ras in HRASV12 cells; inhibition, % (test concentration not listed); AID 1554, 2009; BJeLR (HRASV12) viability, CellTiter-Glo ATP luminescence, 48 h; 300,000 tested, 0.17% active; in the data active means inhibition above about 50%
# PrPC TRFRET – inhibitors of human cell surface prion protein PrPC, primary screen, cell-based, TR-FRET; Major prion protein (Homo sapiens), P04156; TR-FRET read-out; inhibition, % at 13.8 µM; 370,000 tested, 0.43% active; AID 720596, 2013; in the data active means inhibition above about 24%; further: 0% = median of the test wells and 100% = reference compound wells
# PrP 5UTR inh – inhibition of PrP 5' UTR reporter expression. inhibition, % (no concentration beside the values). 340,000 tested, 0.35% active. cell-based PrP 5' UTR mRNA reporter, plate reader; in the data active means inhibition above about 52%; further: 0 = median of the neutral control wells
# PrPC TRFRET cf – confirmation of inhibitors of cell surface human prion protein, confirmation, cell-based, TR-FRET. shares compounds with PrPC TRFRET. cell surface PrPC level. inhibition, % at 13.8 µM. 1,500 tested, 65% active. AID 743200, 2013; in the data active means inhibition above about 25%
# LD9 cytotox – cytotoxicity in LD9 cells, cytotoxicity control for cell surface PrPc inhibitor project, cell-based, luminescence, high throughput; shares compounds with PrPC TRFRET; inhibition, % at 13.8 µM; 1,500 tested, 29% active; luminescence viability; in the data active means inhibition above about 9.5%
# * hit, by the source's call; . = not tested or not shown. Compounds with a hit are over-represented: about 1.1% of the library has one in this group of screens.
SMILES,MazF activator,BJeLR lethal,PrPC TRFRET,PrP 5UTR inh,PrPC TRFRET cf,LD9 cytotox
COc1ccc(C(CCN2CCOCC2)c2c(O)cc(OC)cc2OC)cc1 (stereo not drawn),5,10,-10,-17,.,.
C[C@@H]1CN([C@@H](C)CO)C(=O)CCCn2cc(nn2)CO[C@H]1CN(C)C(=O)Nc1ccccc1F,.,.,1,.,.,.
c1ccc(CCNc2ccnc3cc4ccccc4cc23)cc1,-11,22,80*,-39,23,80*
CC(C)CC(NC(=O)CCCNC(=O)CCC(=O)OC1O[C@H]2OC3(C)CC[C@H]4[C@H](C)CCC(C1C)C24OO3)C(=O)O (stereo partly drawn),-4,-3,28*,2,38*,20*
COC(=O)N1C2CCCCC2=NN(c2ccccc2)N1C(=O)OC (stereo not drawn),.,.,29*,.,5,-2
Cc1ccc(CN2CCCCC(NC(=O)Nc3ccccc3F)C2=O)cc1 (stereo not drawn),.,.,8,.,.,.
COC(=O)[C@]12C[C@H](CC(=O)N3CCSCC3)C(=O)N(Cc3ccc(Cl)cc3Cl)C1=C[C@H](C(C)C)O[C@@H]2C1CC1,.,.,-3,.,.,.
CCc1nc(SCC(=O)NNC(=O)C2CCCCC2)c2ccccc2n1,-4,5,60*,-14,114*,-9
CCOC(=O)CNC(=O)CSc1nc2ccccc2c(=O)n1-c1ccc(Cl)cc1,.,.,-3,.,.,.
Nc1nc(F)nc2c1ncn2[C@@H]1O[C@H](COP(=O)(O)O)[C@@H](O)[C@@H]1O,.,.,0,.,.,.
COC(=O)[C@]12C[C@H](CC(=O)NCC3CCCCC3)C(=O)N(Cc3ccc4c(c3)OCO4)C1=C[C@H](C(C)(C)C)O[C@@H]2C,.,.,-4,.,.,.
COc1ccc(C2CC(=O)Oc3cc(OC)c(OC)c(OC)c32)cc1 (stereo not drawn),-1,.,-2,-11,.,.
O=C(c1ccc(F)cc1)C1CCN(CCn2c(=S)[nH]c3ccccc3c2=O)CC1,.,10,.,.,.,.
Clc1cccc(Nc2ncnc3ccc(Br)cc23)c1,6,-7,63*,0,76*,2
Cc1ccccc1-c1ccc2c(c1)[C@@H]1C[C@H](N(C)C(=O)c3ccco3)[C@H]([C@H](C)O)CN1CC2,.,.,5,.,.,.
CC(C)[C@@H](C)/C=C/[C@@H](C)[C@H]1CC[C@@H]2[C@]1(C)CCC1[C@]23C=C[C@]2(C[C@@H](O)CC[C@]12C)N(c1ccc(Br)cn1)O3 (stereo partly drawn),.,.,18,.,.,.
COc1ccc([N+](=O)[O-])c(S(=O)(=O)c2ccccc2)n1,-1,4,52*,.,-4,95*
Cc1ccccc1NC(=O)Nc1ccc(C(F)(F)F)cc1,8,0,30*,-70,17,9
CCOC(=O)[C@]12CCCCC/C=C\1N(Cc1ccc(OC)cc1)C(=O)[C@H]2CC(=O)NCCc1ccccc1OC,.,.,1,.,.,.
COCCCn1cnn2c(=O)c3ccccc3nc2c1=O,.,.,-5,.,.,.
O=C(O)c1ccccc1C=NNc1ccc([N+](=O)[O-])cn1,7,.,-6,-7,.,.
O=C(Cc1cccs1)Nc1nc(-c2ccc(F)cc2F)cs1,2,15,26*,-12,16,-7
COC(=O)C1=C(C)N(CC(C)C)C(=S)NC1c1cccc(OC)c1 (stereo not drawn),.,.,-4,.,.,.
O=C1NC[C@H](CCCCN2C[C@H](Cc3ccc(O)cc3)N(CC3CCCCC3)C(=O)C2=O)N(CC2CCCCC2)C1=O,.,.,25*,.,24,-1
c1ccc(-c2nnc(-c3ccccn3)nc2NC2CCCCC2)cc1,-8,66*,38*,20,33*,45*
SMILES,MazF activator,BJeLR lethal,PrPC TRFRET,PrP 5UTR inh,PrPC TRFRET cf,LD9 cytotox
C[C@@H]1C[C@H]2O[C@@H]2/C=C\C=C\C(=O)Cc2cc(O)cc(O)c2C(=O)O1,.,.,81*,.,48*,61*
COCCN(CCOC)C(=O)[C@@H](Cc1ccccc1)NC(=O)[C@H]1O[C@@H](n2ccc(N)nc2=O)[C@H](O)[C@@H]1O,.,.,3,.,.,.
C[n+]1cc2c3c(ccc2c2ccc4cc5c(cc4c21)OCO5)OCO3,.,.,87*,.,101*,99*
CCCc1[nH]nc2c1C(c1ccccc1OC)C(C#N)=C(N)O2 (stereo not drawn),7,-8,-2,3,.,.
COCCCNC(=O)C[C@H]1C(=O)N(Cc2ccc(OC)cc2)C2=CCCCC[C@@]21C(=O)OC,.,.,1,.,.,.
NC(=O)c1nn(-c2cccc(Cl)c2)c(=O)cc1O,8,-7,49*,-11,49*,-8
